Inconclusive results are not listed. Activity calls are given as the source filed them.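 Rule for the calls, unless noted: active = aptamer binding inhibition above 30%, about 3 SD of noise from non-fluorescent compounds; inactive = inhibition at or below 30%.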

Test [1] can be described thus: yeast TOR pathway RPL19A-GFP modulators, primary screen, cell-based, S. cerevisiae, multiplex flow cytometry (AID 1862; in the data active = percent of DMSO control GFP below about 86%;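 note: lower values mimic rapamycin by blocking the RPL19A rise seen in DMSO cells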). Particulars: S. cerevisiae RPL19A-GFP strain, flow cytometry fluorescence, 3 h; at 10 µM; stronger effect = lower value.
Test [2] in a line: modulators of MEP2-GFP levels in yeast, primary screen, S. cerevisiae, multiplex flow cytometry (AID 1867;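 active = GFP response, as percent of the DMSO control, above the screen-wide mean plus 3 SD, about 139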;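 note: median GFP channel fluorescence of barcode-gated MEP2-GFP cells measured by flow cytometry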). As to conditions: S. cerevisiae MEP2-GFP strain, 3 h, at 10 µM, stronger effect = higher value, 100% means same as DMSO wells.
The nature of test [3]: modulators of CIT2-GFP expression in yeast, primary screen, S. cerevisiae, GFP fusion, multiplex flow cytometry (AID 1870;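 active = percent response above a set limit, the screen-wide mean plus 3 SD, cut at about 130% in these data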;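 note: barcoded CIT2-GFP strain pooled with four other GFP strains with rapamycin as positive control; median GFP fluorescence per well over plate mean of DMSO wells so 100% = DMSO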). As to conditions: 3 h, at 10 µM, stronger effect = higher value.
The nature of test [4]: modulators of LAP4-GFP expression in yeast, primary screen, S. cerevisiae, multiplex flow cytometry (AID 1873;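 active = GFP signal, as percent of the solvent control, above the screen mean plus 3 SD, about 149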). Particulars: 3 h, at 10 µM, stronger effect = higher value.
Test [5] can be described thus: modulators of AGP1-GFP expression in yeast TOR pathway, primary screen, cell-based, multiplex flow cytometry, S. cerevisiae (AID 1887;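 active = GFP signal above the screen-wide mean plus 3 SD, that is over about 124.5% of the solvent control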;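 note: AGP1-GFP fusion strain of S. cerevisiae within a five-strain barcoded multiplex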). As to conditions: 3 h, at 10 µM, stronger effect = higher value.
The nature of test [6]: inhibitors of CD8+ T cell-vesicle binding, pilot screen, LFA-1/ICAM-1 modulator project, MLPCN validation set, flow cytometry (AID 2523;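 active = response below a set limit, under 55% cells CD8-positive and vesicle-bound, and CD8 cells' 90th-percentile brightness under 279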;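 for vesicle binding response: mean PE anti-B7-1 fluorescence of CD8+ cells relative to row control; 100% = QL9-loaded vesicles with DMSO vehicle in the same plate row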). Particulars: 2C mouse CD8+ T cells, at 7 µM, stronger effect = lower value; double positive events: measured here: CD8+/vesicle+ event percentage.
Test [7] addresses Integrin beta-1 (Homo sapiens) + Integrin alpha-4 (Homo sapiens) (UniProt P13612+P05556). Briefly: inhibition of HUTS-21 binding to VLA-4, pilot screen, VLA-4 allosteric modulator project, U937 cells, HUTS-21 mAb, flow cytometry, validation set (AID 2674;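 active = inhibition above 50%, about 3 SD of the validation set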;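 note: antibody binding induced by the VLA-4 ligand LDV present at three times its Kd; 0% = LDV ligand with antibody and no compound and 100% = antibody without LDV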). Particulars: HUTS-21 LIBS mAb binding, at 6.7 µM, stronger effect = higher value, binding induced by LDV ligand.
Test [8] can be described thus: superoxide lowering in aged yeast cells, pilot screen, validation compound set (AID 2706;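 active = superoxide response below 65% of plate, a cut near 3 SD across the whole screen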;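 note: yeast exposed to compound for one week at 30 degrees C before staining; 100% = mean of all compound wells on the same plate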). Particulars: S. cerevisiae aging, superoxide DHE fluorescence; at 10 µM; stronger effect = lower value.
Test [9] concerns the target Beta-adrenergic receptor kinase 1 (Homo sapiens) (UniProt P25098). Briefly: GRK2 binders displacing RNA aptamer, biochemical, validation, human GRK2, bead flow cytometry (AID 488806). Particulars: bead-bound GRK2, FAM-aptamer displacement, at 10 µM, stronger effect = higher value.
Test [10] has as its target Beta-2 adrenergic receptor (Homo sapiens) (UniProt P07550). Briefly: beta2AR agonists driving receptor internalization, pilot screen, cell-based, FAP fluorogen, flow cytometry, validation set (AID 504459;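 active = percent response above 42, roughly 3 SD of non-fluorescent test compounds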;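 note: agonist-driven loss of surface beta2AR via internalization measured by FAP dye flow cytometry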). As to conditions: Am2.2-beta2AR cells, FAP surface receptor flow cytometry; at 10 µM; stronger effect = higher value.
Test [11] addresses AP-2 complex subunit beta (Homo sapiens) (UniProt P63010). Briefly: inhibitors of arrestin peptide binding to AP2, pilot screen, biochemical, validation set, GST-AP2 beads, flow cytometry (AID 504541;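 active = inhibition above 54%, about 3 SD of non-fluorescent compounds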;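 note: AP2 carries R879A mutation and is captured from E. coli lysate; bead-bound FITC arrestin peptide fluorescence measuring arrestin peptide binding to AP2; 0% = DMSO wells and 100% = excess unlabeled arrestin peptide control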). As to conditions: FITC arrestin peptide, at 10 µM, stronger effect = higher value, AP2 beta2 appendage fragment, R879A mutant.
Test [12] is described as follows: yeast V-ATPase proton transport modulators, S. cerevisiae, pHLuorin, HTS validation (AID 504600; in the data active = response above about 15%;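 note: plate controls were DMSO for no effect and reference compound for full effect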). Particulars: S. cerevisiae pHLuorin cytosolic pH, at 10 µM, stronger effect = higher value.
The test system of test [13] is anti-desmoglein-3 scFv antibody binding to human DSG3. Briefly: inhibitors of anti-DSG3 scFv binding to DSG3, pilot screen, biochemical, validation compound set, bead-based, flow cytometry (AID 588368;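 active = binding below the plate cutoff, the plate median minus 3 SD, with a reading above zero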;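 note: signal is the median channel fluorescence of bead-bound GFP antibody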). Particulars: Protein G beads, DSG3-Fc, scFv-GFP binding, at 10 µM, stronger effect = lower value.
Test [14] in a line: inhibitors of fungal efflux pumps CDR1, CDR2, MDR1, pilot screen, validation compound set, multiplex, phenotypic (AID 588506;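 active = efflux inhibition above 0.42, the validation set average plus 4 SD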;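 note: Nile Red retained in cells so higher fluorescence means more efflux inhibition; 0 = negative control wells and 1 = enniatin B 25 µM full block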). Particulars: S. cerevisiae pump-expressing triplex, Nile Red efflux flow cytometry; at 10 µM; stronger effect = higher value; the pumps come from Candida albicans.
Test [15] has as its target ATP-binding cassette sub-family B member 6 (Homo sapiens) (UniProt Q9NP58). Briefly: ABCB6 transporter inhibitors, pilot screen, K562-ABCB6 cells, flow cytometry, validation set (AID 588550;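 active = inhibition above the screen-wide mean plus 3 SD, about 51%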;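 note: 0% = DMSO wells and 100% = benzethonium chloride 70 µM positive control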). As to conditions: K562-ABCB6 porphyrin accumulation, 1 h, at 10 µM, stronger effect = higher value.
Test [16] in a line: promoters of myeloid differentiation in arrested cells, primary screen, cell-based, GFP/MAC1 double positive, flow cytometry, validation set (AID 588685;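 active = differentiation response of at least 50%, scaled between solvent and reference control, from cells with both markers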;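 note: compound exposure lasts four days before antibody staining and flow analysis; 0% = DMSO wells and 100% = 5 µM fulvestrant positive control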). Particulars: ER-HoxA9 marrow cells, stronger effect = higher value, normalized: vehicle 0, fulvestrant 100.

Chain of Beta-adrenergic receptor kinase 1 (Homo sapiens) (P25098 whole entry, looked up): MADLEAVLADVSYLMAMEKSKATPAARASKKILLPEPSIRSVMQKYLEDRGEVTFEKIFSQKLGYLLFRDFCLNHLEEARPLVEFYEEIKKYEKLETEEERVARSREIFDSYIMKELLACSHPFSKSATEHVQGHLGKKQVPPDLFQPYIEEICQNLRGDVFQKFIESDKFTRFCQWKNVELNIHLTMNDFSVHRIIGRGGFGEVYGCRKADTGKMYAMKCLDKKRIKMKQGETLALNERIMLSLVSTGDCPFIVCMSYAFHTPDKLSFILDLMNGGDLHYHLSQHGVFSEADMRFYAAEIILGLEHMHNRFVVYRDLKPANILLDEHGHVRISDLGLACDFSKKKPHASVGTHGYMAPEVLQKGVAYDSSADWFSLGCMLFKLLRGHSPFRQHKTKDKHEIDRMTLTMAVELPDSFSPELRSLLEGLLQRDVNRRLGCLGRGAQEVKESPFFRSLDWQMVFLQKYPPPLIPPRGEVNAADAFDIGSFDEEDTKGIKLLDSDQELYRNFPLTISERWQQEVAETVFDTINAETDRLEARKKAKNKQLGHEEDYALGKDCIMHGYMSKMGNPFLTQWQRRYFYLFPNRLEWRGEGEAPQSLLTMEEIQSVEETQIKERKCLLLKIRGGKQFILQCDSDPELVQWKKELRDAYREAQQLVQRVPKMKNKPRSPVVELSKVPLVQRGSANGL
Chain of AP-2 complex subunit beta (Homo sapiens) (P63010 whole entry, looked up, the tested form may be a part, one chain of several): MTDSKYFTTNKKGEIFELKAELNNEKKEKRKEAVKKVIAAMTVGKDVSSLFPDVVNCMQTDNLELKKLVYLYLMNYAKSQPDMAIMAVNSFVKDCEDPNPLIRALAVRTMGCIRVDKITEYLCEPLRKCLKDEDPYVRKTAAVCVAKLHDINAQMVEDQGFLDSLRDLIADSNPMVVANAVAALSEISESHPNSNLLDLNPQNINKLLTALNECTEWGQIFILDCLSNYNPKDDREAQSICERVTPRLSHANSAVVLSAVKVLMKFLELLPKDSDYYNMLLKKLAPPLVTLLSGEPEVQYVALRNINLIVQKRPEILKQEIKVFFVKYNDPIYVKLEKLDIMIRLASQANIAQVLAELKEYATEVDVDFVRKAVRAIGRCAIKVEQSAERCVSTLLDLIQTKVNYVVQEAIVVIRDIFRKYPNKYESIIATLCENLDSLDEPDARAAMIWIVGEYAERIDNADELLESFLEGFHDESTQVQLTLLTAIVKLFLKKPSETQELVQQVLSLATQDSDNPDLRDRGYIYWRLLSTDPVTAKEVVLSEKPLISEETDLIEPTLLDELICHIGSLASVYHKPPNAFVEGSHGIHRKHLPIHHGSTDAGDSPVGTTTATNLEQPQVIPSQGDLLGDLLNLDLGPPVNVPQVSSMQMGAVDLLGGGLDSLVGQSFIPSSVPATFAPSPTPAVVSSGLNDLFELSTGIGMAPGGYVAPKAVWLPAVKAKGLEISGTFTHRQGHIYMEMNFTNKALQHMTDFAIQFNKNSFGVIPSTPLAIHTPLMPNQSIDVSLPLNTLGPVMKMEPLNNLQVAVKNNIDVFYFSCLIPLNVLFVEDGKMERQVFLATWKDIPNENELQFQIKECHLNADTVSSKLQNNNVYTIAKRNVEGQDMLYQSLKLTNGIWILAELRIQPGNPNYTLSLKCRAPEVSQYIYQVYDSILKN
Chain of Beta-2 adrenergic receptor (Homo sapiens) (P07550 whole entry, looked up): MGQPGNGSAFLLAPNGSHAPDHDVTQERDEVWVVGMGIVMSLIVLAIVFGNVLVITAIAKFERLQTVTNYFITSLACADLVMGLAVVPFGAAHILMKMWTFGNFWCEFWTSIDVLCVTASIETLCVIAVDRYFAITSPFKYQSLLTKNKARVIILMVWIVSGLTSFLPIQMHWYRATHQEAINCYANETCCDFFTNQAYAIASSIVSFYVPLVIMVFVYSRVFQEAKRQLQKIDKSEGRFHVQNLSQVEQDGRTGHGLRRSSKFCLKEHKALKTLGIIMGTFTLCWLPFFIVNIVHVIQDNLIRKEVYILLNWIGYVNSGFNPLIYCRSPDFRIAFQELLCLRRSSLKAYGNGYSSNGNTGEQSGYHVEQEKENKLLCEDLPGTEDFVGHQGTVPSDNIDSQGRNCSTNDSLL
Chain of Integrin beta-1 (Homo sapiens) + Integrin alpha-4 (Homo sapiens) (P05556 whole entry, looked up): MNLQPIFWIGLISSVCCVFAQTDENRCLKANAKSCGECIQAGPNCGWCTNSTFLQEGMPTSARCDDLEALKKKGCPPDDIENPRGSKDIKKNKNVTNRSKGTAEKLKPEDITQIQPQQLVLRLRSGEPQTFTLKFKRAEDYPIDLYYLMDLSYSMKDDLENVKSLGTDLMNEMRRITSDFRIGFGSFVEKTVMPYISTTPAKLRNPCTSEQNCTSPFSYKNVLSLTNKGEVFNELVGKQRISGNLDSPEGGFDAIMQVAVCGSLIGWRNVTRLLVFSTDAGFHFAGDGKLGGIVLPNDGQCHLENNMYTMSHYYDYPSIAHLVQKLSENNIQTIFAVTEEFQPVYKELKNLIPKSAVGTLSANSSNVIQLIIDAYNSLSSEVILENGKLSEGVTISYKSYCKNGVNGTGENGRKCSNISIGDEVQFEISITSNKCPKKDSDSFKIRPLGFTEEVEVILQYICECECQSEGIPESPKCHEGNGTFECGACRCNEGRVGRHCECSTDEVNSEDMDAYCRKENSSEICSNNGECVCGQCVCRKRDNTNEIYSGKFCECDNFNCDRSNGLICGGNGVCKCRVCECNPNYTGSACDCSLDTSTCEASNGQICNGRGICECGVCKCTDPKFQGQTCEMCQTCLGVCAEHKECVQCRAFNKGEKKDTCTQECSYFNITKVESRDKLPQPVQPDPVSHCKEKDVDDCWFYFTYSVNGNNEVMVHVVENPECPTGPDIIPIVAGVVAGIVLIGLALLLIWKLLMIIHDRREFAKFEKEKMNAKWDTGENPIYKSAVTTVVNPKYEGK
Chain of Integrin beta-1 (Homo sapiens) + Integrin alpha-4 (Homo sapiens) (P13612 whole entry, looked up): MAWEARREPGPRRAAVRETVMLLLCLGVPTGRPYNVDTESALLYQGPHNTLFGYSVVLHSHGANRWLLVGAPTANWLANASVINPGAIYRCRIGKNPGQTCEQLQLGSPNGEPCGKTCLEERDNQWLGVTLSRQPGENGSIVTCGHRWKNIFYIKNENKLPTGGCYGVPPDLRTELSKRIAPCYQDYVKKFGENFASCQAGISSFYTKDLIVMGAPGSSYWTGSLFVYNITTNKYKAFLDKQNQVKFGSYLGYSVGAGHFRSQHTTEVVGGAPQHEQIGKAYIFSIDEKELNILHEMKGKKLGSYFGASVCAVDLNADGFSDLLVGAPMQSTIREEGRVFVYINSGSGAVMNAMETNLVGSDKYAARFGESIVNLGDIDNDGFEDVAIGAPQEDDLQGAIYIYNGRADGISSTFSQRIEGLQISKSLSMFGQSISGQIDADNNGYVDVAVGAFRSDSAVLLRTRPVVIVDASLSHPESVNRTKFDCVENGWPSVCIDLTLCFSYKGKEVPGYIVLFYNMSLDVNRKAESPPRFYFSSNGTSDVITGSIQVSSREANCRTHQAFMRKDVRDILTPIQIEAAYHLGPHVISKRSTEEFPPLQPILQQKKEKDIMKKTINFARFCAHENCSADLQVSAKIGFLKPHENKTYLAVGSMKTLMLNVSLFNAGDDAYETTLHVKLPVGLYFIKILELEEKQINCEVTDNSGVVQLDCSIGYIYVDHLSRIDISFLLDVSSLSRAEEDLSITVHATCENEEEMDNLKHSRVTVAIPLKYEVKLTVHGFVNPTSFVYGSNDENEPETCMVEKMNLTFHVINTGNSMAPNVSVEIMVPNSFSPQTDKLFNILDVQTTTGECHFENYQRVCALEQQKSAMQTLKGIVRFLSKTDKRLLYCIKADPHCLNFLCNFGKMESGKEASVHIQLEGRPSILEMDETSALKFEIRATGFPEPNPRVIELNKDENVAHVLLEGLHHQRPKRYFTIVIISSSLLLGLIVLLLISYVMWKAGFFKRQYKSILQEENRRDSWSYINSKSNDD
Chain of ATP-binding cassette sub-family B member 6 (Homo sapiens) (Q9NP58 whole entry, looked up): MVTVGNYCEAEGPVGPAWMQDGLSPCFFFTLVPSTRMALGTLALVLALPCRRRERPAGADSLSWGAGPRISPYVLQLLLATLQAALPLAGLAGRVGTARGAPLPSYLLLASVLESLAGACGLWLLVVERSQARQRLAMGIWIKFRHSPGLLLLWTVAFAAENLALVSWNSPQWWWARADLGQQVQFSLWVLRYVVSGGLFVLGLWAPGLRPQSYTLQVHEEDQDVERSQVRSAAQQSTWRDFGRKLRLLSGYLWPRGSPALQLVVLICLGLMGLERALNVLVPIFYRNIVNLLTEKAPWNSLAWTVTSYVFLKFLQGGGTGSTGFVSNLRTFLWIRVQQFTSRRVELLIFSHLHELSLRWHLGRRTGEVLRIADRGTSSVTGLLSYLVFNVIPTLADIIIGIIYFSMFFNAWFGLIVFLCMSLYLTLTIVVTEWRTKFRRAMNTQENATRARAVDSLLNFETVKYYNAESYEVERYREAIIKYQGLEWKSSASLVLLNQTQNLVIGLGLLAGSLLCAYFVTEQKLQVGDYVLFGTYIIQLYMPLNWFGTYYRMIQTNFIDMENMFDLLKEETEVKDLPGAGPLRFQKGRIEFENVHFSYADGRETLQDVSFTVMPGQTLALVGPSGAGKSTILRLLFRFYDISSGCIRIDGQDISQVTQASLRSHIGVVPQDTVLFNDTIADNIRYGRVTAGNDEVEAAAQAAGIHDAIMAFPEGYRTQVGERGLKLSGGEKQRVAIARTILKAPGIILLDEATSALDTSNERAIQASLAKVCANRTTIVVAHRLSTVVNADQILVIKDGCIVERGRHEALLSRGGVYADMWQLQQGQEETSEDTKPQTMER

Regarding `COc1cc(CNCc2ccc(OC)c(OC)c2OC)cc(OC)c1`, in test [1], the percent of DMSO control GFP was 105% (inactive). In addition, the values for the GFP response vs DMSO in test [2] and in test [4] were 110% (inactive) and 104% (inactive), respectively. For the same compound, in test [3], the percent response of DMSO control is 105% (inactive). Besides, the GFP response, % of DMSO in test [5] is 112% (inactive). In test [6], the double positive events stood at 60.7%. Moreover, the vesicle binding response in test [6] was 178% (inactive). In addition, the inhibition in [7] was 33.8% (inactive); in test [11] it was 64.9% (active); in [15] it was 1% (inactive). For the same compound, the superoxide response (% of plate) in [8] was 106% (inactive). Besides, the aptamer binding inhibition in test [9] was 2% (inactive). The response in test [10] is -16% (inactive); in test [12], 22.7% (active). Moreover, in [13], the binding (% of control) is 102% (inactive). Also, in test [14], the efflux inhibition (fraction of control) was 0 (inactive). In test [16], the differentiation response was -11.9% (inactive).

As for `Cc1oc2c(O)c(O)ccc2c(=O)c1-c1ccccc1`, the percent of DMSO control GFP in [1] is 87.8% (inactive). Besides, the GFP response vs DMSO in test [2] was 107% (inactive); in test [4] it was 74.3% (inactive). Also, the percent response of DMSO control in [3] is 106% (inactive). In [5], the GFP response, % of DMSO is 90.8% (inactive). Also, the double positive events in test [6] is 59.4%. Besides, in [6], the vesicle binding response is 119% (inactive). Further, the inhibition was -1.3% (inactive) in test [7], -5.67% (inactive) in test [11] and 9% (inactive) in [15]. Further, the superoxide response (% of plate) in test [8] is 110% (inactive). Moreover, in test [9], the aptamer binding inhibition is 3% (inactive). Also, the response was -8.83% (inactive) in [10] and -1.26% (inactive) in [12]. In addition, the binding (% of control) in test [13] is 107% (inactive). For the same compound, the efflux inhibition (fraction of control) in test [14] is 0.45 (active). Also, the differentiation response in test [16] is -2.46% (inactive).

`COc1ccc2oc(=O)c(C(=O)Nc3ccccc3-c3ccccc3)cc2c1`: the percent of DMSO control GFP in [1] was 101% (inactive). For the same compound, the GFP response vs DMSO is 104% (inactive) in [2] and 97.1% (inactive) in [4]. Also, the percent response of DMSO control in [3] was 99% (inactive). Further, the GFP response, % of DMSO in [5] is 113% (inactive). Moreover, the double positive events in [6] came out at 64.5%. For the same compound, in test [6], the vesicle binding response was 167% (inactive). Besides, the inhibition in test [7] was 2.29% (inactive); in test [11], 85% (active); in test [15], 6% (inactive). In addition, in test [8], the superoxide response (% of plate) was 94.6% (inactive). The aptamer binding inhibition in [9] was 4% (inactive). Also, the response is 13.6% (inactive) in test [10] and -7.05% (inactive) in test [12]. In addition, the binding (% of control) in test [13] is 97.4% (inactive). Moreover, the efflux inhibition (fraction of control) in [14] is 0 (inactive). The differentiation response in [16] is -8.93% (inactive).

As for `O=C(Nc1ncc2c(n1)CC(c1ccco1)CC2=O)c1ccco1` (stereo not drawn), in [1], the percent of DMSO control GFP was 93.9% (inactive). Moreover, the GFP response vs DMSO is 113% (inactive) in [2] and 132% (inactive) in [4]. Besides, in test [3], the percent response of DMSO control was 95.8% (inactive). Moreover, the GFP response, % of DMSO in [5] is 95.7% (inactive). The double positive events in [6] is 55%. The vesicle binding response in [6] is 187% (inactive). Moreover, the inhibition was -11.3% (inactive) in test [7], 1.11% (inactive) in test [11] and 1% (inactive) in [15]. Besides, the superoxide response (% of plate) in test [8] is 102% (inactive). Besides, the aptamer binding inhibition in test [9] was 6% (inactive). Also, the response in test [10] was -16% (inactive); in test [12], -0.72% (inactive). The binding (% of control) in test [13] was 99.1% (inactive). For the same compound, the efflux inhibition (fraction of control) in test [14] is 0.01 (inactive). In addition, in test [16], the differentiation response was -18.4% (inactive).
